This is an account of results in PubChem BioAssay (Tox21).

Results filed as inconclusive are left out. Unmarked numbers belong to inactive results. Activity calls are given as the source filed them. Calls come from the whole dose curve; as a rule, active = well fitted cell-killing curve with a large enough effect in the repeat runs; inconclusive = weak or mixed curves, or effect the other way; inactive = flat fitted curve, though single readings scatter.

Assay [1] can be described thus: cAMP Responsive Elements (CRE) small molecule antagonists, cell-based qHTS assay: qHTS cell viability counter screen (AID 2060913). Note: nearly all actives have a fitted effect of over 40% in size. In outline: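 CRE-bla HEK293T cells (2,000/well, 18 h) given compound plus NKH477 0.25 uM final for 3 h at 37C; viability counter-screen by CellTiter-Glo luminescence in same wells after 30 min.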
A short description of assay [2]: cAMP Responsive Elements (CRE) small molecule agonists, cell-based qHTS assay: qHTS cell viability counter screen (AID 2060914). Note: nearly all actives have a fitted effect of over 50% in size. In outline: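 Luminescence read-out (CellTiter-Glo, 30 min RT) of ATP-based viability in CRE-bla HEK 293T cells, run in the same wells as the β-lactamase reporter assay after 3 h compound treatment at 37 °C.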
In general terms: In qHTS, concentration-response curves come from the screen itself.
% is set by controls: 0 for no effect and ±100 for the full control effect.

On to `CC(=O)Nc1ccc(S(N)(=O)=O)cc1`, for which the Potency result in assay [1] and in assay [2] was “inactive” in each case.

For the compound `COc1nccnc1NS(=O)(=O)c1ccc(N)cc1`, the Potency entry in assay [1] and in assay [2] was “inactive” in each case.

In the case of `Cc1cc2nc3c(=O)[nH]c(=O)nc-3n(C[C@H](O)[C@H](O)[C@H](O)CO)c2cc1C`, the Potency result in assay [1] and in assay [2] was “inactive” in each case.

In the case of `CC(=O)O[C@H](CC(=O)[O-])C[N+](C)(C)C`, the Potency result in assay [1] and in assay [2] was “inactive” throughout.

For the compound `CC(=O)O[C@H]1CC[C@@]2(C)C(=CC[C@@H]3[C@@H]2CC[C@]2(C)C(C(C)=O)=CC[C@@H]32)C1`, the Potency entry in assay [1] and in assay [2] was “inactive” each time.

For `[O-][n+]1ccc(Cl)cc1`, the Potency entry in assay [1] and in assay [2] was “inactive” each time.

Consider `CCCc1ccccc1O`, for which the Potency entry in assay [1] and in assay [2] was “inactive” throughout.

As to `CCCCCSCCCCC`, the Potency entry in assay [1] and in assay [2] was “inactive” throughout.

As to `O=C(c1ccc(F)cc1)C1CCN(CCn2c(=S)[nH]c3ccccc3c2=O)CC1`, the Potency entry in assay [1] and in assay [2] was “inactive” in each case.

Consider `O=C(N/N=C/c1ccccc1O)c1ccncc1`, for which the Potency entry in assay [1] and in assay [2] was “inactive” in each case.

For the compound `NCCNCCNCCN`, the Potency entry in assay [1] and in assay [2] was “inactive” throughout.

For `CCCCC(=O)N(C)C`, the Potency result in assay [1] and in assay [2] was “inactive” throughout.

Consider `CCCCOc1cc(C(=O)OCCN(CC)CC)ccc1N`, for which the Potency entry in assay [1] and in assay [2] was “inactive” throughout.

With `CCOc1ccc(C(=O)OCCN(CC)CC)cc1`, the Potency entry in assay [1] and in assay [2] was “inactive” each time.

For the compound `CCCCCCCCCCCCOC(C)=O`, the Potency entry in assay [1] and in assay [2] was “inactive” in each case.

In the case of `Cc1cn([C@H]2C=C[C@@H](CO)O2)c(=O)[nH]c1=O`, the Potency entry in assay [1] and in assay [2] was “inactive” in each case.

`CC1(C)[C@H](C(=O)OCc2cccc(Oc3ccccc3)c2)[C@@H]1C=C(Cl)Cl`: the Potency entry in assay [1] and in assay [2] was “inactive” in each case.

For `O=[N+]([O-])C(CO)(CO)CO`, the Potency entry in assay [1] and in assay [2] was “inactive” throughout.

As for `CC/C=C1/OC(=O)c2ccccc21`, the Potency result in assay [1] and in assay [2] was “inactive” each time.

Consider `O=C1c2ccccc2C(=O)c2cc(S(=O)(=O)O)ccc21`, for which the Potency entry in assay [1] and in assay [2] was “inactive” in each case.

In the case of `N#Cc1cc2ccccc2c2ccccc12`, the Potency entry in assay [1] and in assay [2] was “inactive” each time.

As for `CN(C)c1nc(N(C)C)nc(N(C)C)n1`, the Potency entry in assay [1] and in assay [2] was “inactive” each time.

As for `Cc1cc(=O)oc2cc(O)cc(O)c12`, the Potency entry in assay [1] and in assay [2] was “inactive” each time.

`CCCCOC(=O)[C@H](C)O`: the Potency entry in assay [1] and in assay [2] was “inactive” throughout.

As to `O=Cc1cc2ccccc2o1`, the Potency entry in assay [1] and in assay [2] was “inactive” throughout.

Turning to `CC(C=O)c1ccccc1` (stereo not given), the Potency entry in assay [1] and in assay [2] was “inactive” throughout.

`C=CCCCCCCCCCC`: the Potency result in assay [1] and in assay [2] was “inactive” in each case.

Take `CC(C)(CO)[C@@H](O)C(=O)NCCCO`: the Potency entry in assay [1] and in assay [2] was “inactive” throughout.

Take `COc1ccc(N=Nc2cc(C)c(N=Nc3ccc(S(=O)(=O)O)cc3)cc2OC)cc1`: the Potency result in assay [1] and in assay [2] was “inactive” throughout.

`CN1CCOC(c2ccccc2)c2ccccc2C1` (stereo not given): the Potency entry in assay [1] and in assay [2] was “inactive” in each case.

For `CC1=CC(=O)[C@H]2C[C@@H]1C2(C)C`, the Potency entry in assay [1] and in assay [2] was “inactive” in each case.

As for `CC1=CC(C)C(C=O)CC1` (stereo not given), the Potency entry in assay [1] and in assay [2] was “inactive” in each case.

Turning to `CCC(CC)CO`, the Potency result in assay [1] and in assay [2] was “inactive” throughout.

In the case of `CCCCOCCOC(=O)CCCCCCCCC(=O)OCCOCCCC`, the Potency result in assay [1] and in assay [2] was “inactive” each time.

Take `CCC(=O)OCc1ccccc1`: the Potency entry in assay [1] and in assay [2] was “inactive” each time.

On to `OCCC1CCCCN1` (stereo not given), for which the Potency entry in assay [1] and in assay [2] was “inactive” each time.

On to `C=C1CCC2CC1C2(C)C` (stereo not given), for which the Potency result in assay [1] and in assay [2] was “inactive” in each case.

For the compound `Cc1occc1SSc1ccoc1C`, the Potency entry in assay [1] and in assay [2] was “inactive” in each case.

For `CCCCCCCCCCCCCCC[C@H](O)[C@@H](N)CO`, the Potency entry in assay [1] and in assay [2] was “inactive” throughout.

For `CC/C=C\CC/C=C/CO`, the Potency entry in assay [1] and in assay [2] was “inactive” in each case.

`CCN(CC)CCNC(=O)c1c(C)[nH]c(/C=C2\C(=O)Nc3ccc(F)cc32)c1C`: the Potency entry in assay [1] and in assay [2] was “inactive” throughout.

Take `COc1ccc(C)cc1`: the Potency entry in assay [1] and in assay [2] was “inactive” each time.

Regarding `CCCCCCC(O)CCOC(C)=O` (stereo not given), the Potency entry in assay [1] and in assay [2] was “inactive” in each case.

Turning to `OCC#CCO`, the Potency entry in assay [1] and in assay [2] was “inactive” each time.

For the compound `CCC(C)c1cc([N+](=O)[O-])cc([N+](=O)[O-])c1OC(=O)OC(C)C` (stereo not given), the Potency entry in assay [1] and in assay [2] was “inactive” each time.

As for `CN(C)Cc1cc(CN(C)C)c(O)c(CN(C)C)c1`, the Potency entry in assay [1] and in assay [2] was “inactive” in each case.

On to `O=C(O)c1ccccc1Nc1cc(Cl)ccc1C(=O)O`, for which the viability change, negative = cytotoxic in assay [1] is -0.998% [at 18.9 µM]. For the same compound, in assay [2], the activity change, negative = cytotoxicity is 0.206% [at 18.9 µM].

Regarding `Nc1cccc2c(=O)[nH][nH]c(=O)c12`, the Potency result in assay [1] and in assay [2] was “inactive” each time.

Consider `O=C(O)c1cccc(Cl)n1`, for which the Potency result in assay [1] and in assay [2] was “inactive” throughout.

As to `C=C(c1ccc(C(=O)O)cc1)c1cc2c(cc1C)C(C)(C)CCC2(C)C`, the Potency entry in assay [1] and in assay [2] was “inactive” in each case.

With `Cc1ccc(O)c([C@H](CCN(C(C)C)C(C)C)c2ccccc2)c1`, the Potency entry in assay [1] and in assay [2] was “inactive” throughout.

In the case of `CC(C)(C)C(=O)c1ccccc1`, the Potency result in assay [1] and in assay [2] was “inactive” throughout.

Consider `CC(=O)C(C)C`, for which the Potency entry in assay [1] and in assay [2] was “inactive” throughout.

In the case of `CCCCC(CC)COC(=O)c1ccc(C(=O)OCC(CC)CCCC)cc1` (stereo not given), the Potency entry in assay [1] and in assay [2] was “inactive” throughout.

As for `c1cnc(N2CCN(Cc3ccc4c(c3)OCO4)CC2)nc1`, the Potency entry in assay [1] and in assay [2] was “inactive” each time.

On to `COC(=O)CCCC(=O)O`, for which the Potency result in assay [1] and in assay [2] was “inactive” in each case.

For `CCCCN(C)C`, the Potency entry in assay [1] and in assay [2] was “inactive” throughout.

`COC1=C(OC)C(=O)C(CCCCCCCCCCO)=C(C)C1=O`: the Potency entry in assay [1] and in assay [2] was “inactive” each time.

As to `CCCCCCCCCC(C)C=O` (stereo not given), the Potency result in assay [1] and in assay [2] was “inactive” in each case.

Regarding `O=C(O)c1cc2ccccc2cc1O`, the Potency result in assay [1] and in assay [2] was “inactive” in each case.
